Bioassay records as filed in PubChem.
Compounds with a hit are over-represented: about 3.5% of the library has one in this group of screens.
TEAD-YAP inh = TEAD-YAP interaction inhibition; HEK-TIYL cells, TEAD-Gal4/YAP UAS-luciferase luminescence; inhibition, % at 9.12 µM; actives 1.4% (n = 640,000); in the data active = inhibition above about 32%;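 note: 0% = median of test compound wells and 100% = reference inhibitor wells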
GPR151 ag = human GPR151 activation; Q8TDV0; PathHunter beta-arrestin GPR151 cells, luminescence; activation, % at 11.2 µM; actives 1% (n = 650,000); AID 1508602; in the data active = activation above about 4.9%;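 note: 0% = median of compound wells and 100% = cells with positive control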
Target sequence (Q8TDV0 whole entry, looked up): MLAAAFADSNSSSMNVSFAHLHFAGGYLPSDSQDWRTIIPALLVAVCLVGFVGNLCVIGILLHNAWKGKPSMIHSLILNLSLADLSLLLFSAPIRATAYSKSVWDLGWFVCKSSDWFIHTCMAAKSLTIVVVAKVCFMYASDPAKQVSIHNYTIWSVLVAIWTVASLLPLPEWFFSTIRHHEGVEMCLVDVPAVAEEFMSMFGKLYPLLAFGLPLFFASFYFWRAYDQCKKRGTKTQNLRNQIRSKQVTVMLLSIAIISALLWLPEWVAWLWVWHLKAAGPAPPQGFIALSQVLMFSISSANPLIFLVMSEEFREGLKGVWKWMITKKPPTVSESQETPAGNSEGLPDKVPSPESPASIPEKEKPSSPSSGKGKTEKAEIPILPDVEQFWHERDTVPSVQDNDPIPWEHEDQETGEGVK
MITF inh = human MITF inhibition, primary screen. O75030. AID 1259374. inhibition, % at 2.6 µM. AlphaScreen MITF homodimerization, bead proximity signal. actives 0.91% (n = 650,000); in the data active = inhibition above about 50%;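 note: 0% = vehicle wells with protein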
FBW7 activator = activators of human E3 ligase FBW7; Q969H0; AlphaScreen FBW7–phospho-cyclin E peptide binding, activator screen; normalized activity (activation), % at 26.1 µM; actives 0.13% (n = 650,000); AID 1259310; in the data active = normalized activity above about 1.9%;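 note: purified mutant Fbw7 with reduced substrate affinity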
Active calls of the source: *; ! = a repeat was not active.

SMILES | TEAD-YAP inh | GPR151 ag | MITF inh | FBW7 activator
Cc1cc2ccccc2cc1Cn1c(-n2ccnc2)nc2c1c(=O)n(C)c(=O)n2C | 6 | 1 | 2 | 0
Cn1c(=O)c2c(ncn2Cc2ccc(C(C)(C)C)cc2)n(C)c1=O | 57* | 1 | 17 | 1
COc1ccc(Cl)cc1C(=O)Nc1nc2ccccc2[nH]1 | 66* | -10 | 0 | 0
CCOc1ccc(CN2CCC(C(=O)NC(C)(C)C)CC2)cc1 | 1 | 1 | 19 | 0
O=C1CCC/C(=N/NC(=O)c2cc(-c3cccs3)nc3ccccc23)C1 | -2 | -2 | -1 | 0
Nc1ccc2c3c(cccc13)C(=O)N2 | 10 | 0 | 7 | 0
O=C(O)c1ccc(NCCSCc2ccccc2)c([N+](=O)[O-])c1 | 35* | 0 | -5 | 0
O=c1c(-c2ccc(O)cc2)coc2cc(OC3OC(CO)C(O)C(O)C3O)cc(O)c12 (stereo not drawn) | 15 | 0 | -12 | 0
COc1ccc(S(=O)(=O)NCc2cccnc2)c2ccccc12 | 1 | 0 | 10 | 1
CCCC1(CCC)NC(=O)N(CC(=O)Nc2ccc(Br)cc2C)C1=O | 16 | 0 | -1 | 0
CCCCOc1ccccc1/C=C1/C(=O)ON=C1c1ccccc1 | -9 | 1 | 68* | 0
CCOc1ccccc1CN1CCC(CO)(Cc2ccc(OC)cc2)CC1 | -2 | 0 | -3 | 0
Nc1ccc(OCc2ccccc2Cl)cc1 | 72* | -1 | 24 | 0
COc1cccc(Cn2c(-c3nonc3N)nc3ccccc32)c1 | 38* | 0 | 10 | 0
COCCn1c(C)cc(/C=C2/C(=O)NC(=S)N(Cc3ccco3)C2=O)c1C | -1 | 1 | 65* | -1
COc1ccc(-n2nc(C(=O)NCC(=O)Nc3cc(OC)c(OC)c(OC)c3)c3ccccc3c2=O)cc1OC | 49* | 1 | 5 | 0
CCN(CC)CCNC1CCN(c2ccc(NC(=O)c3cccc(Cl)c3)cc2)CC1 | -35 | 1 | 14 | 0
C[C@@H]1O[C@@H](OC[C@H]2O[C@@H](Oc3c(-c4ccc(O)c(O)c4)oc4cc(O)cc(O)c4c3=O)[C@H](O)[C@@H](O)[C@@H]2O)[C@H](O)[C@H](O)[C@H]1O | 3 | -1 | 83* | 0
CCOc1ccc(C(=O)/C=C/c2cc(OC)c(OC)c(OC)c2)cc1 | 40* | 2 | 10 | 0
COc1cc(OC)cc(C(=O)Nc2ccc(S(=O)(=O)Nc3nccc(C)n3)cc2)c1 | -13 | 1 | 14 | 2.0*
CCCOc1ccc(C2C(C(=O)OCCc3ccccc3)=C(C)NC3=C2C(=O)CCC3)cc1 (stereo not drawn) | 1 | 0 | 17 | 1
COc1ccc([N+](=O)[O-])cc1NC(=O)COc1ccc(Br)cc1C | 84* | 0 | -8 | 0
CC[N+](CC)=c1ccc2nc3c(cc(N)c4ccccc43)oc-2c1 | 33* | -2 | 7 | 0
CCOC(=O)c1c(NC(=O)CSc2nnc(CNC(=O)c3cccs3)n2-c2cccc(C(F)(F)F)c2)sc2c1CCCCC2 | -10 | -1 | -7 | 0
COc1ccccc1NC(=O)c1ccc(OC(=S)N(C)C)cc1 | -20 | -1 | 20 | 2.3*
SMILES | TEAD-YAP inh | GPR151 ag | MITF inh | FBW7 activator
COc1ccc2cc3cc(C(=O)NCCc4ccc(OC)c(OC)c4)oc3nc2c1 | 45* | 2 | -13 | 0
Cc1nn(C)c(C)c1-c1nc(NCCCN2CCCC2=O)c2ncn(-c3ccsc3)c2n1 | 56* | -1 | 16 | 0
CCCCCCNC(=O)c1cnn2c(C)c(Cc3ccccc3F)c(C)nc12 | -8 | -1 | -8 | 0
COc1cc(-c2nc3sc4c(c3c(=O)[nH]2)CCCC4)ccc1OC(=O)c1ccc(Cl)cc1 | -2 | 1 | -14 | 0
O=C(N/N=C/c1ccc(F)cc1)c1cc2sccc2[nH]1 | 49* | -1 | 17 | 0
COc1ccc(CNc2cccc(F)c2)cc1OC | 12 | 1 | 12 | 0
O=C(COc1ccc(Br)cc1Cl)Nc1ccccc1 | 54* | -1 | 14 | 0
Cc1ccn2cc(-c3cccc(Cl)c3)nc2c1 | -29 | -7 | 18 | 0
CC(=O)C1=C(O)C(=O)N(c2cccnc2)C1c1ccc2c(c1)OCO2 (stereo not drawn) | 5 | -2 | 8 | 1
Cc1cccc(N2CCN(C(=O)c3cccc(N4CCCC4=O)c3)C(C)C2)c1 (stereo not drawn) | 58* | -1 | 2 | 0
COC1=C(O)C(=O)c2c(cc3oc(C(C)=O)c(O)c3c2O)C1=O | 2 | -1 | 76* | 0
CC(C)CNc1ncnc2ccccc12 | 12 | 2 | -11 | 0
CC(C)C(NC(=O)OC(C)(C)C)C(=O)N1CCCC1C(N)=O (stereo not drawn) | 9 | -1 | 9 | 2.0*
O=C1NC(=O)N(Cc2ccccc2Cl)C(=O)/C1=C/c1ccc(N2CCOCC2)cc1 | -11 | 0 | -8 | -1
COc1cc(/C=N/NC(=O)c2cc(OC)c(OC)c(OC)c2)cc(OC)c1O | 56* | 0 | 10 | 0
COCCNC(=O)c1ccc2c(=O)n(Cc3ccco3)c(SCC(=O)N3CCN(c4ccccc4)CC3)nc2c1 | 28 | 0 | -7 | 0
c1ccc2c(OCCCCN3CCOCC3)cccc2c1 | -19 | -1 | 27 | 0
Cc1ccc(OC(C)C(=O)NNC(=S)NCC2CCCO2)c([N+](=O)[O-])c1 (stereo not drawn) | 5 | 1 | 5 | 0
Cc1cc(Br)ccc1OCC(=O)N(C(C)C)C(C)C | 5 | 2 | 40 | 0
CCOc1ccccc1C(=O)Nc1c(C)n(C)n(-c2ccccc2)c1=O | 4 | -1 | 9 | 0
O=C(Nc1cccc(F)c1)c1ccc(Cl)c([N+](=O)[O-])c1 | 13 | 2 | 2 | 0
S=C(NCc1ccc2c(c1)OCO2)NC1CCCCC1 | 6 | 1 | 1 | 0
CCC(CO)Nc1ccc2ncc(-c3ccc(C(C)=O)s3)n2n1 (stereo not drawn) | 47* | -1 | 19 | 0
Cc1ccc(S(=O)(=O)Nc2ccccc2C(=O)Nc2ccc([N+](=O)[O-])cc2)cc1 | 63* | 1 | 19 | 0
COc1ccc(C(=O)NC2CCSC2=O)cc1[N+](=O)[O-] (stereo not drawn) | -6 | -1 | 21 | 2.0*
SMILES | TEAD-YAP inh | GPR151 ag | MITF inh | FBW7 activator
O=C1CC(c2ccc3c(c2)OCCO3)Oc2ccccc21 (stereo not drawn) | -32 | -1 | 6 | 0
COC(=O)C(C)N1C(=O)S/C(=C/c2cc(Cl)cc(OC)c2O)C1=O (stereo not drawn) | -4 | -1 | -9 | 0
N#Cc1c(SCC(=O)O)nc(N2CCCCC2)c2c1CCCC2 | 5 | 0 | -1 | 0
COc1ccc(-c2coc3cc(O)ccc3c2=O)cc1 | 53*! | -3 | 25 | 0
COc1cccc(OC)c1C(=O)n1nc(C)cc1C | 9 | 0 | 16 | 0
CCCCC(=O)Nc1ccccc1-c1nnn(CC(=O)Nc2ccc3c(c2)OCCO3)n1 | 12 | -1 | 13 | 2.3*
O=C(Nc1ccccc1C(F)(F)F)NC1(C(=O)NCc2ccncc2)CCCCC1 | 4 | -2 | -12 | 0
